Results filed as inconclusive are left out. A number with no mark means an inactive call. Active and inactive are the calls of the source. Calls come from the whole dose curve; as a rule, active = well fitted cell-killing curve with a large enough effect; inconclusive = small, poorly fitted or top-dose-only effect, or effect the other way; inactive = no such curve, though single readings can be large or run the other way.
Potency is the fitted concentration of half-maximal effect.

The test can be described thus: Quantitative High-Throughput drug screen in 47 multiple myeloma cell lines against the NCATS MIPE library collection: OCIMY7_PLB cell viability assay (AID 1918987). Note: nearly all actives have a fitted effect of over 65% in size. The note with it: OCI-MY7 myeloma viability, CellTiter-Glo ATP, 48 h; viability (% of DMSO): at 45.8 µM (top of the series). An excerpt: PI: Beverly A. Mock Ph.D.
Laboratory of Cancer Biology and Genetics,
Center for Cancer Research, National Cancer Institute,
National Institute of Health, Bethesda, Maryland
Drug resistance and disease progression are common in multiple myeloma (MM) patients, underscoring the need for new therapeutic combinations. […] We hypothesized that effective combinations would reduce MYC expression and enhance p16 activity. […] These preclinical data identify potentially useful drug combinations for evaluation in drug-resistant MM and reveal potential mechanisms of combined drug sensitivity.
Described herein is the primary MIPE qHTS used to cherrypick compounds. Validated compounds were then further tested for potential synergistic activiy.
[1] Peat TJ, Gaikwad SM, Dubois W, Gyabaah-Kessie N, Zhang S, Gorjifard S, Phyo Z, Andres M, Hughitt VK, Simpson RM, Miller MA, Girvin AT, Taylor A, Williams D, D'Antonio N, Zhang Y, Rajagopalan A, Flietner E, Wilson K, Zhang X, Shinn P, Klumpp-Thomas C, McKnight C, Itkin Z, Chen L, Kazandijian D, Zhang J, Michalowski AM, Simmons JK, Keats J, Thomas CJ, Mock BA. Drug combinations identified by high-throughput screening promote cell cycle transition and upregulate Smad pathways in myeloma. Cancer Lett. 2023 Aug 1;568:216284. doi: 10.1016/j.canlet.2023.216284. Epub 2023 Jun 24. PMID: 37356470; PMCID: PMC10408729.
SEQUENCE No. (e.g., 1, 2, 3, etc.); […] (e.g., Cells, Incubation, Reagent, etc.); VALUE and DESCRIPTION.
1; Cells; 5 uL; white, solid bottom 1536-well Greiner assay plate.
2; Compounds; 23 nL; Kalypsis pin tool (Wako USA) equipped with a 1536-well pin head to transfer to the assay plates.
3; Incubation; 48 hours; 37C incubation.
4; Reagent;5uL; CellTiter Glo (Promega).
5; Detector; 425V; Luminescence; Viewlux PerkinElmer.
NOTES (numbers refer to Sequence numbers above)
1. The cell-based screening methods employed in this study were like those previously published. Briefly, the corresponding myeloma cell lines were screened in 1,536-well plates with 500 cells, 5-uL per well for inhibition of cell viability (assessed by measuring ATP levels with CellTiterGlo).
2. NCATS MIPE 4.0 library of approved and investigational drugs were added using the Kalypsis pin tool. Wells treated with DMSO only for 100% viability and media only for 0% viability were used as controls.
3. The assay plates were covered and incubated for 48 hours in a 37C, 5% CO2 incubator with controlled humidity.
4. After 48 hours, CellTilter-GloTM luminescent substrate mix (Promega) reagent was added to the assay plate and plates we incubated for 5 min at room temperature.
5. Signal was measured as median relative luminescence units on a ViewLux (PerkinElmer) multiplate reader.
[1] Heske CM, Davis MI, Baumgart JT, Wilson K, Gormally MV, Chen L, Zhang X, Ceribelli M, Duveau DY, Guha R, Ferrer M, Arnaldez FI, Ji J, Tran HL, Zhang Y, Mendoza A, Helman LJ, Thomas CJ. Matrix Screen Identifies Synergistic Combination of PARP Inhibitors and Nicotinamide Phosphoribosyltransferase (NAMPT) Inhibitors in Ewing Sarcoma. Clin Cancer Res. 2017 Dec 1;23(23):7301-7311. doi: 10.1158/1078-0432.CCR-17-1121. Epub 2017 Sep 12. PMID: 28899971; PMCID: PMC6636827.
(In general: ATP-based viability assays read luminescence as a measure of living cells.)
As to `CO[C@H]1C=CO[C@@]2(C)Oc3c(C)c(O)c4c(O)c(c5c(c4c3C2=O)NC2(CCN(CC(C)C)CC2)N=5)=NC(=O)C(C)=CC=C[C@H](C)[C@H](O)[C@@H](C)[C@@H](O)[C@@H](C)[C@H](OC(C)=O)[C@H]1C`, the Potency was 4.18 µM (active).
Turning to `CO[C@H]1C[C@@H]2CC[C@@H](C)[C@@](O)(O2)C(=O)C(=O)N2CCCC[C@@H]2C(=O)O[C@H]([C@H](C)C[C@@H]2CC[C@H](OP(C)(C)=O)[C@H](OC)C2)CC(=O)[C@H](C)C=C(C)[C@@H](O)[C@@H](OC)C(=O)[C@H](C)C[C@H](C)C=CC=CC=C1C`, the Potency was 14.8 µM (active).
As to `O=c1cc(N2CCOCC2)oc2c(-c3cccc4c3sc3ccccc34)cccc12`, the Potency is 1.18 µM (active).
For the compound `CO[C@H]1C=CC=C(C)C(=O)NC2=CC(=O)C(NCCN(C)C)=C(C[C@@H](C)C[C@H](OC)[C@@H](O)[C@@H](C)C=C(C)[C@@H]1OC(N)=O)C2=O`, the Potency is 0.0662 µM (active).
Still for that read-out and setting: next, `CC(C)[C@H](CO)Nc1nc(Nc2ccc(C(=O)O)c(Cl)c2)c2ncn(C(C)C)c2n1`: 16.6 µM (active).
Take `CCNc1cc(NC2CCC(O)CC2)nc(Nc2ccc3c(ccn3Cc3ccccc3)c2)n1` (stereo not given): the Potency was 16.6 µM (active).
Regarding `CC(C)C(=O)Nc1ncc(-c2cc(C(F)F)nn2-c2c(Cl)cccc2Cl)s1`, the Potency was 16.6 µM (active).
As for `CCn1c(C(=O)N(C2CC2)C2CC2)cc2c3c(ncn3C)c(Nc3cc(C)n(C)n3)nc21`, the Potency is 14.8 µM (active).
Consider `O=C(O)C=Cc1ccc(O)c(O)c1`, for which the Potency is 16.6 µM (active).
As to `COc1ccc(-c2oc3c(CC=C(C)C)c(OC4O[C@H](CO)[C@@H](O)[C@H](O)[C@@H]4O)cc(O)c3c(=O)c2OC2O[C@@H](C)[C@H](O)[C@@H](O)[C@@H]2O)cc1` (stereo not given in full), the Potency was 13.2 µM (active).
On to `C=C1C(=O)OC(CCCCCCCC)C1C(=O)O` (stereo not given), for which the Potency was 11.8 µM (active).
Consider `CO[C@H]1C[C@@H]2CC[C@@H](C)[C@@](O)(O2)C(=O)C(=O)N2CCCC[C@@H]2C(=O)O[C@H]([C@H](C)C[C@@H]2CC[C@H](OC(=O)C(C)(CO)CO)[C@H](OC)C2)CC(=O)[C@H](C)C=C(C)[C@@H](O)[C@@H](OC)C(=O)[C@H](C)C[C@H](C)C=CC=CC=C1C`, for which the Potency is 14.8 µM (active).
In the case of `COc1cc2c(cc1OC)CN(CCc1ccc(NC(=O)c3cc(OC)c(OC)cc3NC(=O)c3cnc4ccccc4c3)cc1)CC2`, the Potency was 6.62 µM (active).
With `CC1(C)CCC(CN2CCN(c3ccc(C(=O)NS(=O)(=O)c4ccc(NCC5CCOCC5)c([N+](=O)[O-])c4)c(Oc4cnc5[nH]ccc5c4)c3)CC2)=C(c2ccc(Cl)cc2)C1`, the Potency is 0.59 µM (active).
As to `CO[C@H]1C(=O)[C@]2(C)[C@@H](OC)C[C@H]3OC[C@@]3(OC(C)=O)[C@H]2[C@H](OC(=O)c2ccccc2)[C@]2(O)C[C@H](OC(=O)[C@H](O)[C@@H](NC(=O)OC(C)(C)C)c3ccccc3)C(C)=C1C2(C)C`, the “viability (% of DMSO)” value was 17.7%.
With `COc1ccc(Cc2nccc3cc(OC)c(OC)cc23)cc1OC`, the Potency was 18.7 µM (active).
In the case of `COc1cccc(-c2cc(=O)c3ccccc3o2)c1N`, the Potency was 2.96 µM (active).
For `Cc1ccn(-c2ccc(-c3ncco3)cc2)c(=O)c1-c1ccc2nc(N)ncc2c1`, the Potency is 0.935 µM (active).
For `O=C1NC(=O)C(=Cc2ccc3nccnc3c2)S1`, the Potency is 2.29 µM (active).
`CCOC(=O)C1=C(N)Oc2ccc(Br)cc2C1C(C#N)C(=O)OCC` (stereo not given): the Potency was 7.43 µM (active).
In the case of `C[N+](C)(C)CC(=O)O`, the “viability (% of DMSO)” value was 126%.
Regarding `CC(C)OC(=O)CCCC=CC[C@@H]1[C@H](C=C[C@@H](O)COc2cccc(C(F)(F)F)c2)[C@H](O)C[C@@H]1O`, the Potency was 14.8 µM (active).
Take `CC(C)OC(=O)C(C)(C)Oc1ccc(C(=O)c2ccc(Cl)cc2)cc1`: the “viability (% of DMSO)” value was 269%.
The same measure, in the same setting: with `O=C(N[C@@H](c1ccccc1)[C@@H]1CCCCN1)c1cccc(C(F)(F)F)c1Cl` the figure was 144%.
With `Nc1nc(F)nc2c1ncn2[C@@H]1O[C@H](COP(=O)(O)O)[C@@H](O)[C@H]1O`, the Potency is 18.7 µM (active).
Turning to `Cc1[nH]c(C=C2C(=O)Nc3ccc(S(=O)(=O)Cc4c(Cl)cccc4Cl)cc32)c(C)c1C(=O)N1CCC[C@H]1CN1CCCC1`, the Potency was 10.5 µM (active).
Still for that read-out and setting: with `C=C1C(=O)[C@@]23C(CC[C@@H]1[C@H]2O)[C@@]12CO[C@]3(O)[C@@H](O)[C@@H]1C(C)(C)CC[C@@H]2O` (stereo not given in full) the figure was 0.296 µM (active); with `CCCCCCCCCCCC1=C(O)C(=O)C=C(O)C1=O`, 10.5 µM (active).
Same read-out and setting: with `Cc1nc(N)sc1-c1ccnc(Nc2ccc(N3CCOCC3)cc2)n1` the figure was 1.05 µM (active); with `COc1cc2ncnc(Nc3ccc(F)c(Cl)c3)c2cc1OCCCN1CCOCC1`, 1.08 µM (active).
Regarding `COc1ccc(-c2coc3cc(O)cc(O)c3c2=O)cc1`, the “viability (% of DMSO)” value is 189%.
Regarding `CC=C(C)C(=O)O[C@H]1C(C)=C[C@]23C(=O)[C@@H](C=C(CO)[C@@H](O)[C@]12O)[C@H]1[C@@H](C[C@H]3C)C1(C)C`, the Potency was 14.8 µM (active).
As to `O=C(CCCCCCC(=O)Nc1ccccc1)NO`, the Potency was 2.35 µM (active).
Take `COc1cc(Nc2ncc(F)c(Nc3ccc4c(n3)NC(=O)C(C)(C)O4)n2)cc(OC)c1OC`: the Potency was 0.743 µM (active).
Still for that read-out and setting: with `CO[C@H]1C[C@@H]2CC[C@@H](C)[C@@](O)(O2)C(=O)C(=O)N2CCCC[C@@H]2C(=O)O[C@H]([C@@H](C)C[C@@H]2CC[C@H](O)[C@H](OC)C2)CC(=O)[C@H](C)C=C(C)[C@@H](O)[C@@H](OC)C(=O)[C@H](C)C[C@H](C)C=CC=CC=C1C` the figure was 14.8 µM (active); with `O=C(Nc1cc(Cl)cc2c1[nH]c1cnccc12)c1cccnc1`, 14.8 µM (active).
Same read-out and setting: next, `CCc1ccc(OCc2ccccc2C(=O)Nc2ccc3nc(C)cc(N)c3c2)cc1`: 1.05 µM (active); `COc1ccc2c(Oc3ccc(NC(=O)c4c(C)n(CC(C)(C)O)n(-c5ccccc5)c4=O)cc3F)ccnc2c1`: 16.6 µM (active); `CO[C@@H](C(=O)N1Cc2[nH]nc(NC(=O)c3ccc(N4CCN(C)CC4)cc3)c2C1)c1ccccc1`: 0.332 µM (active).
On to `COc1cc2nc(-c3ccc(N4CCN(C)CC4)cc3)nc(NCCN3CCOCC3)c2cc1OC`, for which the Potency is 14.8 µM (active).

The values are drawn from PubChem BioAssay (NCATS).
